GLP-1R inv ag: GLP-1 receptor (human) inverse agonism; HEK293 GLP-1R CRE-luciferase, luminescence, 24 h; GLP-1R form is constitutively active; Potency, µM (titrated, usually from 38.3 µM), without a hit: top-dose activity change, negative = inhibition, usual class: inhibitors; 410,000 compounds, 1.6% hits; note: potency is the fitted concentration of half-maximal effect; % is set by controls: 0 for no effect and ±100 for the full control effect; nearly all actives have a fitted effect of over 55% in size
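Inverse agonism was detected as reduced cAMP-driven luciferase luminescence after 24 h compound treatment. The cells were HEK293 clones expressing constitutively active human GLP-1R with the reporter. Reporter-only and GPR119 cell lines served as counterscreen controls.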
hERG WT inh: inhibitors of human wildtype KCNH2 potassium channel; activity change, % at 1.84 µM; U2OS, BacMam KCNH2, thallium flux FluxOr; hits give low values; 340,000 compounds, 0.37% hits; Q12809;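 active = maximum activity change below -70%; inconclusive = maximum activity change between -70% and -50%; inactive = maximum activity change above -50%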; note: % is set by controls: 0 for no effect and ±100 for the full control effect
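U2OS cells were transduced with wild-type KCNH2 virus (2.03 x 10^8 / mL) for 4 h at room temperature, then cultured overnight at 37 C. Thallium flux was read with FluxOr dye. Rate constants were normalized to DMSO controls.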
GLS inhibitor: blocks human kidney-isoform glutaminase activity. O94925. Potency, µM (series often up to 45.5 µM), without a hit: top-dose activity change, negative = inhibition, most hits filed as inhibitors. GLS enzymatic activity, qHTS titration. 410,000 compounds, 0.21% hits; note: potency is the fitted concentration of half-maximal effect; % is set by controls: 0 for no effect and ±100 for the full control effect
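Assay buffer: 45 mM KH2PO4 pH 8.2, 0.02% Tween-20. hKGA acts on L-glutamine (1 mM solution added); product glutamate is reported by an oxidase/peroxidase Amplex Red coupling, with fluorescence taken at baseline and 30 min.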
HEK293 tox: cytotoxicity in counter-screen for GLP-1R inverse agonists. 410,000 compounds, 0.13% hits. HEK293 cAMP-luciferase reporter cells, luminescence, 24 h. Potency, µM (top dose mostly 38.3 µM), for the others: at the highest dose activity change, negative = inhibition, usual class: inhibitors;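 note: loss of luciferase light is scored as toxicity; potency is the fitted concentration of half-maximal effect; % is set by controls: 0 for no effect and ±100 for the full control effect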
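Compound-treated cells are incubated 24 hr at 37 deg C under 5% CO2 after a 12 hour attachment period, then luciferase detection reagent is added and luminescence is measured following 12 min at room temperature; lowered signal indicates toxicity.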
KCNH2 3.1 block: KCNH2 3.1 (human) potassium channel inhibition | U2OS KCNH2 3.1, thallium flux FluxOr; hits give low values | 340,000 compounds, 0.95% hits | activity change, % (tested at about 1.8 µM);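 active = maximum activity change below -70%; inconclusive = maximum activity change from -70% to -50%; inactive = maximum activity change above -50%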;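 note: thallium influx rate constant from kinetic fluorescence after stimulation buffer; % is set by controls: 0 for no effect and ±100 for the full control effect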
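Normalized rate constant (relative to positive and negative DMSO controls) derived from a 2 min kinetic fluorescence read after stimulation; U2OS cells expressing the 3.1 isoform via virus at 1.77 x 10^8 /mL.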
GLP-1R agonist: activates the human GLP-1 receptor; P43220; HEK293 GLP-1R CRE-luciferase, luminescence, 4-6 h; cells express a hypersensitive GLP-1R form; Potency, µM (titrated, usually from 45.6 µM), inactives show at the top dose activation, actives largely listed as activators; 380,000 compounds, 0.007% hits; AID 624172; note: potency is the fitted concentration of half-maximal effect; % of control where 0% means no effect
* marks the source's active call; other numbers are inactive results; ? = inconclusive; · = no result shown. Shown are actives, neighbours in structure and some others; about 2.8% of the full set was active somewhere. Unless noted, calls come from the whole dose curve; as a rule, active = well fitted curve in the direction sought with a large enough effect; inconclusive = small, poorly fitted or top-dose-only effect, or another doubt; inactive = no such curve, though single readings can be large; an effect the other way counts as inactive or inconclusive.

SMILES	GLP-1R inv ag	hERG WT inh	GLS inhibitor	HEK293 tox	KCNH2 3.1 block	GLP-1R agonist
CCCCNc1ccc2c3c(cccc13)C(=O)N(CCCC)C2=O	7.08µM*	-48.5	-5.2%	410.7%	-42.1	9.5%
COc1ccc2c(c1)-c1c(ssc1=S)C(C)(C)N2S(=O)(=O)c1ccc(C)cc1	2.82µM*	18.9	9.9%	?	-22.1	-0.5%
COc1ccc(C2=CCC3CCCCN3C2)cc1OC (centres undefined)	-13.3%	19.9	-1.5%	?	9.2	-1.2%
C[C@]12CC[C@H]3[C@@H](CC[C@]4(O)C[C@@H](O)CC[C@]34C=O)[C@@]1(O)CC[C@@H]2C1=CC(=O)OC1	1µM*	-5.8	-4.7%	?	3.0	-9.8%
CCOC(=O)[C@]12Cc3cc(Cl)ccc3[C@H]1N(C)C(=O)c1ccccc12	20.8%	·	?	3.8%	·	-10.0%
O=C(CCC(=O)N1C[C@H]2C[C@@H](C1)c1cccc(=O)n1C2)NCc1cccc(C(F)(F)F)c1	-19.9%	-23.8	-2.2%	0.4%	12.1	-3.6%
CC12CCC3C(CCC4(O)CC(O)CCC34C=O)C1(O)CCC2C1=CC(=O)OC1 (centres undefined)	?	-4.7	2.0%	?	6.0	-6.0%
O=C(Nc1ccc(Cl)c(C(F)(F)F)c1)NC1CC2CCCC(C1)N2C1CC1 (centres undefined)	3.16µM*	16.4	18.1%	?	-3.2	-9.5%
CCN1CCN(c2ccc(S(=O)(=O)N3CCOCC3)cc2NC(=O)/C=C/c2ccc([N+](=O)[O-])cc2)CC1	?	-6.8	5.3%	?	-74.8*	8.5%
CCn1c(N2CCN(C(=O)C34CC5CC(CC(C5)C3)C4)CC2)nc2ccccc21	2µM*	11.1	1.3%	?	10.1	0.6%
C[C@@H]1CNC(=O)c2c(C(=O)Nc3ccc(CNC(=O)OC(C)(C)C)cc3)ncn21	9.1%	-5.2	-8.5%	-25.9%	0.0	13.8%
O=C(NCCSc1c(-c2ccccc2)[nH]c2ccccc12)c1ccc(S(=O)(=O)N2CCOCC2)cc1	?	·	0.6%	1.2%	·	·
O=C(NCc1nnc(SCc2ccccc2)n1-c1ccc(F)cc1)C12CC3CC(CC(C3)C1)C2	?	5.6	0.2%	?	5.8	14.8%
CC1CCN(CCc2nc3cc(NC(=O)COc4ccc([N+](=O)[O-])cc4)ccc3n2C)CC1	-18.7%	0.7	1.9%	?	?	5.8%
CCCCn1c(=O)c(C(=O)NCCc2ccccc2)c(O)c2ccccc21	11.5%	4.1	-7.6%	3.4%	6.8	-3.3%
O=Cc1cn(Cc2ccc([N+](=O)[O-])cc2)c2ccccc12	2.24µM*	27.3	7.5%	-16.9%	-0.4	-1.0%
O=C(N[C@H]1N=C(c2ccccc2F)c2cccc3c2N(CC3)C1=O)c1cc2ccccc2[nH]1	·	·	-3.7%	·	·	2.9%
C=C1C(=O)O[C@H]2C[C@H]1[C@@H](OC(C)=O)C/C(C)=C/CC/C(C)=C\CC[C@]2(C)O	7.08µM*	-12.3	-3.9%	?	13.0	-8.3%
CCOC(=O)[C@]12Cc3cc(OC)ccc3[C@H]1N(C1CCCCC1)C(=O)c1ccccc12	2.51µM*	·	53.9%	10µM*	·	-10.6%
C=C1C(=O)OC2CC3(C)OC3CCC(C)=CC(OC(C)=O)C12 (centres undefined)	?	3.0	6.2%	?	·	-3.9%
N#CC1c2ccccc2-n2nncc2CN1Cc1cc(Cl)cc(Cl)c1 (centres undefined)	1.26µM*	-9.0	4.6%	?	-6.4	-13.0%
C[C@@H]1CCCCO[C@H](CN(C)Cc2ccc(C(F)(F)F)cc2)[C@H](C)CN([C@@H](C)CO)C(=O)c2cc(NC(=O)Cc3ccccc3)ccc2O1	2.82µM*	-17.3	-5.5%	?	-12.0	6.4%
